Screening results deposited in PubChem BioAssay by National Center for Advancing Translational Sciences (NCATS).
KB-3-1 tox: kills parental KB-3-1 adenocarcinoma cells; 400,000 compounds, 1.4% hits; Potency, µM (top dose mostly 46.1 µM), usual class: cytotoxic; KB-3-1 viability, CellTiter-Glo ATP luminescence, 72 h; further: on the % scale 0 is the no-effect control and ±100 the full control effect; nearly all actives have a fitted effect of over 60% in size
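Screening of KB-3-1 cells (DMEM, 10% FBS, phenol-red free) ran from lowest to highest compound concentration; after 72 h at 37 °C viability was read luminescently and curves fitted.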
MCF10A rerep: induces DNA re-replication in MCF 10a normal breast cells | 350,000 compounds, 2.9% hits | MCF 10A DNA re-replication, Hoechst nuclear intensity, 48 h | Potency, µM (top dose mostly 46.1 µM), for the others: top-dose activity, positive = re-replication, actives largely listed as activators; further: % of control where 0% means no effect; nearly all actives have a fitted effect of over 50% in size
KB-V1 MDR tox: kills drug-selected multidrug resistant KB-V1 cells | Potency, µM (highest dose often 46.1 µM), hits mostly cytotoxic | KB-V1 MDR cells viability, CellTiter-Glo, 72 h | 400,000 compounds, 3.4% hits; further: on the % scale 0 is the no-effect control and ±100 the full control effect; nearly all actives have a fitted effect of over 60% in size
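Cells of the MDR subline KB-V1 are plated, dosed with compound at multiple concentrations, and incubated 72 h at 37 degrees C; CellTiter-Glo is then added and luminescence read after 10 min.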
SW480 rereplic: DNA re-replication induction in SW480 cells; SW480 DNA re-replication, Hoechst DNA content imaging, 48 h; 340,000 compounds, 1.8% hits; Potency, µM (titrated, usually from 46.1 µM), for the others: top-dose re-replication activation, actives largely listed as activators; AID 624297; further: % of control where 0% means no effect; nearly all actives have a fitted effect of over 55% in size
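DNA re-replication was detected as more nuclei of elevated Hoechst intensity after 48 hr exposure to compound (23 nL pinned per well of 250 cells).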
HT1080NT lethal: kills 2HG-producing HT-1080-NT fibrosarcoma cells; AID 686970; HT-1080-NT fibrosarcoma viability, CellTiter-Glo ATP luminescence, 48 h; 360,000 compounds, 1.6% hits; Potency, µM (titrated, usually from 46.1 µM), inactives show at the top dose activity, negative = less viability, hits mostly cytotoxic;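 further: NT is the 2HG producing partner of a matched IDH1 knockdown line; 0% = DMSO-treated cells and -100% = media-only wells without cells; nearly all actives have a fitted effect of over 55% in size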
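Read-out is CellTiter-Glo luminescence after 10 minutes at room temperature, following 48 hours' compound treatment of HT-1080-NT cells (750 cells/well, RPMI, 5% FBS, 37 degrees C).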
HT1080 IDH1KD tx: toxicity to HT-1080 IDH1 knockdown cells (counter line); HT-1080 IDH1 knockdown viability, ATP luminescence, 48 h; AID 686971; Potency, µM (doses to about 46.1 µM), inactives show at the highest dose activity, negative = toxicity, hits mostly cytotoxic; 360,000 compounds, 2% hits;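 further: 0% = DMSO wells and -100% = cell-free medium wells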
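% activity derives from luminescence (CellTiter-Glo), normalised to DMSO and no-cell wells. HT-1080-IDH1KD cells, 750/well, had 48 h compound exposure at 37 °C.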
* = called active by the depositor; i = inactive; ? = inconclusive; · = not tested or not shown; [ ] = remark or other dose. Only some compounds are listed: those with a hit (about 7.9% of all), similar ones and a draw of the others. The call rests on the fitted dose curve; in most records, active means well fitted curve in the direction sought with a large enough effect; inconclusive means small, poorly fitted or top-dose-only effect, or another doubt; inactive means no such curve, though single readings can be large; an effect the other way counts as inactive or inconclusive. Potency means the concentration at half of the fitted maximal effect.

SMILES | KB-3-1 tox | MCF10A rerep | KB-V1 MDR tox | SW480 rereplic | HT1080NT lethal | HT1080 IDH1KD tx
Cc1cccc(C)c1NC(=O)C(c1ccc(C#N)cc1)n1c(=O)c(-c2cc3ccccc3[nH]2)nc2ccccc21 (centres undefined) | i | · | ? | · | ? | ?
Cc1ccc2c(NCc3ccco3)nc(NC(C)C)nc2c1 | i | · | ? | · | 25.9µM* | 18.4µM*
COc1ccc(Nc2nc3ccccc3n3nnnc23)cc1 | i | 8.5% | 5.8µM* | 3.5% | -6.7% | ?
COc1ccc(S(=O)(=O)N2CCN(c3ccccc3)CC2)cc1OC | i | -14.7% | i | ? | 0.4% | -2.9%
Cn1c(SCC(=O)Nc2nc(C(C)(C)C)cs2)nnc1C1CC1 | i | 6.51µM* | i | -30.9% | -0.1% | -6.2%
OC(c1ccccc1)(c1nc(-c2csc3ccccc23)cs1)C(F)(F)F (centres undefined) | i | · | ? | · | ? | ?
C/C(=N\OCC(=O)NC12CC3CC(CC(C3)C1)C2)c1cc2ccccc2o1 | i | 20.6µM* | i | ? | ? | ?
O=C(NCCN1CCN(c2cccc(Cl)c2)CC1)Nc1ccccc1C(F)(F)F | i | · | i | · | · | ·
C=CCNCCOCCOc1ccc(Cl)cc1C(C)(C)C | i | ? | ? | 12.0% | -2.1% | -13.7%
O=C(CSc1nnc(-c2ccco2)n1Cc1ccccc1)c1ccc(F)cc1 | i | 9.5% | 9.2µM* | 2.7% | -1.2% | 15.7%
Cc1sc(NC(=O)c2ccco2)c(CN2CCN(c3ccc(F)cc3)CC2)c1C | i | 10.9% | ? | 1.2% | -2.2% | -12.6%
c1ccc(COc2cccc(CN3CCN(c4ccccn4)CC3)c2)cc1 | i | ? | 18.4µM* | ? | 4.4% | 1.7%
O=C1NC(c2ccc3ccccc3c2)Nc2ccccc21 (centres undefined) | ? | · | 16.4µM* | · | ? | ?
Cc1cccc(Nc2nc3ccccc3n3nnnc23)c1 | i | 1.4% | i | 9.9% | -11.3% | -14.3%
COC(=O)c1sccc1NC(=O)COc1ccc(C)cc1 | i | -3.6% | i | -3.1% | 9.9% | 0.5%
Clc1ccc(OCCOCCN2CCc3ccccc3C2)c(Cl)c1 | i | ? | i | 1.4% | 23.1µM* | 23.1µM*
Cc1nn2c(N3CCN(C)CC3)cc(C(C)(C)C)nc2c1-c1ccccc1 | ? | ? | ? | ? | 20.6µM* | 16.4µM*
O=c1c2cc(N3CCOCC3)ccc2[nH]c(=S)n1Cc1ccccc1Cl | i | 23.1µM* | i | ? | -8.6% | -9.0%
Cc1ccc(C(=O)OCC(=O)Nc2c(C)n(C)n(-c3ccccc3)c2=O)cc1[N+](=O)[O-] | i | 5.9% | i | -20.1% | 2.8% | 5.7%
OC(COC(c1ccc(F)cc1)c1ccc(F)cc1)CN1CCc2ccccc2C1 (centres undefined) | i | ? | 16.4µM* | ? | -1.9% | -13.1%
Cc1ccc(S(=O)(=O)N2CCC(C(=O)Nc3ccccc3N3CCCC3)CC2)cc1 | i | -2.3% | 5.8µM* | 6.9% | -11.6% | -5.1%
CS(=O)(=O)N1N=C(c2ccc(Br)cc2)CC1c1ccc2c(c1)OCO2 (centres undefined) | i | 22.1% | 16.4µM* | 0.6% | 16.7% | 10.4%
CC(=O)Nc1cc(C(=O)OCC(=O)c2ccc(Cl)cc2Cl)ccc1C | i | 7.6% | ? | -5.2% | -5.6% | -1.8%
Cc1cccc2c(=O)cc(CSc3ccccc3NC(=O)C(C)(C)C)[nH]c12 | i | · | i | · | · | ·
Cc1oc(-c2ccc(C(=O)NC(C)c3ccccc3)cc2)nc1CS(=O)(=O)c1ccccc1 (centres undefined) | i | · | i | · | · | ·
COc1cc(C(=O)NCc2cccc3ccccc23)cc(Cl)c1OC | i | ? | 18.4µM* | 15.0% | 0.0% | -17.8%
